# Test results reported in the supplement of paper PMC8728848.
# The sample as a whole holds a higher share of the strongest signals than the screen did.
# B1: AcfC (Vibrio cholerae), Q57410 (protein)
# chain: MKSKNRFLLISLLSFSTSVFADVNLYGPGGPHVPLIKVAESFEKSQSKRVNITFGPQATWNDKAKKNADILFGASEHSALAIAEGHSERFSKFNIHPVFMREAIILVKKGNPKNIKGMADLLKPGIGIVVNDGAGVSNTSGTAVWEDSVGRMKNVEKLQAFRSNIHVFAPNSGSARKAFVDGEDIDAWITWVDWAIANPTIGDMVRMEDEYRIYRDFNVVLAKNPSSEAIDFFDYLTKSKDAEAIFQHYGWFK
# Experiments:
# Test in all cases: glycan array binding signal (z-score within array); higher = stronger binding
# Conditions in all cases: glycan notation: IUPAC condensed, linker removed
# Fuc(a1-2)Gal(b1-3)GalNAc = molecular target: Fuc(a1-2)Gal(b1-3)GalNAc
# Method in brief: (§1)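 The binding signal is a Z-score computed within each array and averaged over linkers. Arrays of the same protein sequence at different concentrations or buffers were also averaged together. Data originate from 3228 arrays in the Consortium for Functional Glycomics database, kept only where the protein sequence was available.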
# [1] = molecular target: Fuc(a1-2)Gal(b1-3)GalNAc(a1-3)[Fuc(a1-2)]Gal(b1-4)Glc
# Method in brief: as §1
# [2] = molecular target: Fuc(a1-2)Gal(b1-3)GalNAc(b1-4)[Neu5Ac(a2-3)]Gal(b1-4)Glc
# Method in brief: as §1
# [3] = molecular target: Fuc(a1-2)Gal(b1-3)[Fuc(a1-4)]GlcNAc
# Method in brief: as §1
# [4] = molecular target: Fuc(a1-2)Gal(b1-3)[Fuc(a1-4)]GlcNAc(b1-3)[Gal(b1-4)GlcNAc(b1-6)]Gal(b1-4)Glc
# Method in brief: as §1
# [5] = molecular target: Fuc(a1-2)Gal(b1-4)[Fuc(a1-3)]GlcNAc(b1-2)Man(a1-3)[Fuc(a1-2)Gal(b1-4)[Fuc(a1-3)]GlcNAc(b1-2)Man(a1-6)]Man(b1-4)GlcNAc(b1-4)GlcNAc
# Method in brief: as §1
# [6] = molecular target: Fuc(a1-2)Gal(b1-4)[Fuc(a1-3)]GlcNAc(b1-3)Gal(b1-4)[Fuc(a1-3)]GlcNAc(b1-3)Gal(b1-4)[Fuc(a1-3)]GlcNAc
# Method in brief: as §1
# [7] = molecular target: Fuc(a1-2)[GalNAc(a1-3)]Gal(b1-4)GlcNAc
# Method in brief: as §1
# [8] = molecular target: Fuc(a1-3)[Gal(b1-4)]GlcNAc(b1-3)GalNAc
# Method in brief: as §1
# [9] = molecular target: Gal(a1-3)Gal(b1-3)[Fuc(a1-4)]GlcNAc(b1-2)Man(a1-3)[Gal(a1-3)Gal(b1-3)[Fuc(a1-4)]GlcNAc(b1-2)Man(a1-6)]Man(b1-4)GlcNAc(b1-4)GlcNAc
# Method in brief: as §1
# Gal(a1-3)Gal(b1-4)Glc = molecular target: Gal(a1-3)Gal(b1-4)Glc
# Method in brief: as §1
# [10] = molecular target: Gal(a1-3)Gal(b1-4)GlcNAc(b1-3)GalNAc
# Method in brief: as §1
# [11] = molecular target: Gal(a1-3)[Gal(a1-4)]Gal(b1-4)GlcNAc
# Method in brief: as §1
# Gal(a1-4)Gal(b1-4)GlcNAc = molecular target: Gal(a1-4)Gal(b1-4)GlcNAc
# Method in brief: as §1
# Gal(a1-4)GlcNAc = molecular target: Gal(a1-4)GlcNAc
# Method in brief: as §1
# [12] = molecular target: Gal(b1-3)GalNAc(a1-3)[Fuc(a1-2)]Gal(b1-4)Glc
# Method in brief: as §1
# Gal(b1-3)GlcNAc = molecular target: Gal(b1-3)GlcNAc
# Method in brief: as §1
# [13] = molecular target: Gal(b1-3)GlcNAc(b1-3)Gal(b1-4)GlcNAc
# Method in brief: as §1
# [14] = molecular target: Gal(b1-4)GlcNAc(b1-2)Man(a1-3)[Gal(b1-4)GlcNAc(b1-2)Man(a1-6)]Man(b1-4)GlcNAc(b1-4)GlcNAc
# Method in brief: as §1
# [15] = molecular target: Gal(b1-4)GlcNAc(b1-2)Man(a1-6)[GlcNAc(b1-2)Man(a1-3)]Man(b1-4)GlcNAc(b1-4)GlcNAc
# Method in brief: as §1
# Gal3S(b1-4)Glc6S = molecular target: Gal3S(b1-4)Glc6S
# Method in brief: as §1
# GalNAc(a1-3)Gal = molecular target: GalNAc(a1-3)Gal
# Method in brief: as §1
# GalNAc(b1-3)GalNAc = molecular target: GalNAc(b1-3)GalNAc
# Method in brief: as §1
# GalNAc(b1-4)GlcNAc = molecular target: GalNAc(b1-4)GlcNAc
# Method in brief: as §1
# [16] = molecular target: GlcNAc(a1-4)Gal(b1-3)GlcNAc
# Method in brief: as §1
# [17] = molecular target: GlcNAc(b1-2)Gal(b1-3)GalNAc
# Method in brief: as §1
# [18] = molecular target: GlcNAc(b1-2)Man(a1-3)[GlcNAc(b1-2)Man(a1-6)]Man(b1-4)GlcNAc(b1-4)GlcNAc
# Method in brief: as §1
# Kdn(a2-3)Gal(b1-3)GlcNAc = molecular target: Kdn(a2-3)Gal(b1-3)GlcNAc
# Method in brief: as §1
# [19] = molecular target: Kdn(a2-3)Gal(b1-4)[Fuc(a1-3)]GlcNAc
# Method in brief: as §1
# Kdn(a2-6)Gal(b1-4)GlcNAc = molecular target: Kdn(a2-6)Gal(b1-4)GlcNAc
# Method in brief: as §1
# [20] = molecular target: Man(a1-2)Man(a1-2)Man(a1-6)[Man(a1-3)]Man
# Method in brief: as §1
# Man(a1-2)Man(a1-3)Man = molecular target: Man(a1-2)Man(a1-3)Man
# Method in brief: as §1
# Man(a1-3)[Man(a1-6)]Man = molecular target: Man(a1-3)[Man(a1-6)]Man
# Method in brief: as §1
# [21] = molecular target: Man(a1-3)[Man(a1-6)]Man(a1-6)[Man(a1-3)]Man
# Method in brief: as §1
# [22] = molecular target: Neu5Ac(a2-3)Gal(b1-4)[Fuc(a1-3)]GlcNAc(b1-3)GalNAc
# Method in brief: as §1
# Neu5Ac(a2-6)Gal = molecular target: Neu5Ac(a2-6)Gal
# Method in brief: as §1
# [23] = molecular target: Neu5Ac(a2-6)Gal(b1-4)GlcNAc(b1-3)GalNAc
# Method in brief: as §1
# Neu5Ac(a2-6)GalNAc = molecular target: Neu5Ac(a2-6)GalNAc
# Method in brief: as §1
# [24] = molecular target: Neu5Ac(a2-6)GlcNAc(b1-4)GlcNAc
# Method in brief: as §1
# Neu5Ac(a2-8)Neu5Ac = molecular target: Neu5Ac(a2-8)Neu5Ac
# Method in brief: as §1
# [25] = molecular target: Neu5Ac(a2-8)Neu5Ac(a2-3)[GalNAc(b1-4)]Gal(b1-4)Glc
# Method in brief: as §1
binder,measurement,setting,value
B1,glycan array binding signal (z-score),Fuc(a1-2)Gal(b1-3)GalNAc,0.244
same,glycan array binding signal (z-score),[1],-1.2
same,glycan array binding signal (z-score),[2],-0.09
same,glycan array binding signal (z-score),[3],3.03
same,glycan array binding signal (z-score),[4],1.12
same,glycan array binding signal (z-score),[5],3.03
same,glycan array binding signal (z-score),[6],2.22
same,glycan array binding signal (z-score),[7],-0.063
same,glycan array binding signal (z-score),[8],1.43
same,glycan array binding signal (z-score),[9],4.58
same,glycan array binding signal (z-score),Gal(a1-3)Gal(b1-4)Glc,-0.864
same,glycan array binding signal (z-score),[10],-0.809
same,glycan array binding signal (z-score),[11],-0.149
same,glycan array binding signal (z-score),Gal(a1-4)Gal(b1-4)GlcNAc,0.091
same,glycan array binding signal (z-score),Gal(a1-4)GlcNAc,0.322
same,glycan array binding signal (z-score),[12],0.135
same,glycan array binding signal (z-score),Gal(b1-3)GlcNAc,0.247
same,glycan array binding signal (z-score),[13],-0.979
same,glycan array binding signal (z-score),[14],3
same,glycan array binding signal (z-score),[15],0.212
same,glycan array binding signal (z-score),Gal3S(b1-4)Glc6S,0.515
same,glycan array binding signal (z-score),GalNAc(a1-3)Gal,0.334
same,glycan array binding signal (z-score),GalNAc(b1-3)GalNAc,0.05
same,glycan array binding signal (z-score),GalNAc(b1-4)GlcNAc,0.088
same,glycan array binding signal (z-score),[16],0.098
same,glycan array binding signal (z-score),[17],-0.601
same,glycan array binding signal (z-score),[18],0.375
same,glycan array binding signal (z-score),Kdn(a2-3)Gal(b1-3)GlcNAc,0.128
same,glycan array binding signal (z-score),[19],-0.465
same,glycan array binding signal (z-score),Kdn(a2-6)Gal(b1-4)GlcNAc,-0.748
same,glycan array binding signal (z-score),[20],-0.753
same,glycan array binding signal (z-score),Man(a1-2)Man(a1-3)Man,-0.096
same,glycan array binding signal (z-score),Man(a1-3)[Man(a1-6)]Man,-0.136
same,glycan array binding signal (z-score),[21],0.134
same,glycan array binding signal (z-score),[22],6.97
same,glycan array binding signal (z-score),Neu5Ac(a2-6)Gal,2.2
same,glycan array binding signal (z-score),[23],-0.94
same,glycan array binding signal (z-score),Neu5Ac(a2-6)GalNAc,-1.62
same,glycan array binding signal (z-score),[24],-0.781
same,glycan array binding signal (z-score),Neu5Ac(a2-8)Neu5Ac,0.214
same,glycan array binding signal (z-score),[25],-0.835
